# Reference: PubChem BioAssay (Tox21)
# Inconclusive results are not listed. The source made the active and inactive calls. Unless noted, the call rests on the fitted dose curve; in most records, active means well fitted curve in the direction sought with a large enough effect in the repeat runs; inconclusive means weak or mixed curves; inactive means no such curve, though single readings can be large; an effect the other way counts as inactive or inconclusive.
# Tested on: not listed separately
# Assay: qHTS assay to identify small molecule antagonists of the androgen receptor (AR) signaling pathway - cell viability counter screen (AID 743033; further: nearly all actives have a fitted effect of over 45% in size)
# Conditions: AR-bla HEK293 viability, CellTiter-Glo luminescence, 16 h; series mostly up to 58.5 µM; activity change, negative = cytotoxicity: at the top concentration
# On the % scale 0 is the no-effect control and ±100 the full control effect.
Structure (SMILES),"activity change, negative = cytotoxicity",Potency
CC(C)Nc1ccc(NC(C)C)c2c1C(=O)c1ccccc1C2=O,2.71% (inactive),
O=C(OCCc1ccccc1)c1ccccc1,-8.12% (inactive),
CCCCCCCN,0.137% [at 78.9 µM] (inactive),
C[N+]1(C)CCC(OC(=O)C(O)(c2ccccc2)C2CCCC2)C1 (stereo not given),,inactive
COc1ccnc(CS(=O)c2nc3ccc(OC(F)F)cc3[nH]2)c1OC (stereo not given),-29.4% (inactive),
CCCCC(CC)COC(=O)COc1ccc(Cl)cc1Cl (stereo not given),-2.64% [at 78.9 µM] (inactive),
C=CCOC(=O)CCC1CCCCC1,0.636% (inactive),
CC(=O)c1cccc([N+](=O)[O-])c1,6.42% (inactive),
CC1=CCCC(C)(C)C12CCC(C)O2 (stereo not given),1.15% (inactive),
CCc1cc(C2=C(C(=O)O)N(c3ccccc3C(F)(F)F)S(=O)(=O)c3ccccc32)cc2c1OCO2,-12.9% (inactive),
Nc1cccc([N+](=O)[O-])c1,0.426% (inactive),
O=S(c1cc(Cl)cc(Cl)c1O)c1cc(Cl)cc(Cl)c1O,-2.86% (inactive),
C[N+]1(CC2COC(c3ccccc3)(C3CCCCC3)O2)CCCCC1 (stereo not given),-4.77% (inactive),
c1ccc(CNCCNCc2ccccc2)cc1,-21.6% (inactive),
C=CC(=O)OCCOc1ccccc1,-6.76% (inactive),
O=C(c1ccc(F)cc1)C1CCN(CCn2c(=S)[nH]c3ccccc3c2=O)CC1,-24.2% (inactive),
Cc1cc(C(=O)O)ccc1[N+](=O)[O-],-1.34% (inactive),

Structure (SMILES),"activity change, negative = cytotoxicity",Potency
CC1=CC=C(C(C)C)CC1,0.385% (inactive),
C#Cc1cccc(Nc2ncnc3cc(OCCOC)c(OCCOC)cc23)c1,-17.7% (inactive),
CC(=O)NO,22.8% (inactive),
C#C[C@]1(O)CC[C@H]2[C@@H]3CCc4cc(OC5CCCC5)ccc4[C@H]3CC[C@@]21C,-35.7% (inactive),
NC(N)=NCCC[C@H](N)C(=O)O,-0.842% (inactive),
CCCCCCCCCCCCCCCCCCOS(=O)(=O)O,-1.56% (inactive),
COC(C)OC,0.629% (inactive),
NCC(=O)CCC(=O)O,-20.1% (inactive),
C=C1C(=C/C=C2\CCC[C@]3(C)[C@@H]([C@H](C)/C=C/[C@@H](O)C4CC4)CC[C@@H]23)C[C@@H](O)C[C@@H]1O,-9.8% (inactive),
COc1ccc(C(=O)N2CCN(CC(=O)N3CCOCC3)CC2)cc1,1.2% (inactive),
CCCCO,,inactive
Cc1ccccc1S(=O)(=O)O,2.82% [at 78.9 µM] (inactive),
COC(=O)C1=C(C)NC(COC(N)=O)=C(C(=O)OC(C)C)C1c1cccc(Cl)c1Cl (stereo not given),-29.5% (inactive),
COc1cc(Cl)c(OC)cc1N,-2.03% (inactive),
CN(C)C(=O)NC1(c2ccccc2)CCN(CC[C@@]2(c3ccc(F)c(F)c3)CN(C(=O)c3ccccc3)CCO2)CC1,-18.8% (inactive),
CC(C)(C)OCC1CO1 (stereo not given),-0.6% [at 78.9 µM] (inactive),
CCc1c(C(=O)NN2CCCCC2)nn(-c2ccc(Cl)cc2Cl)c1-c1ccc(Br)cc1,-1.12% (inactive),

# Biological target: Androgen receptor (Homo sapiens) (UniProt P10275)
# Sequence (P10275 whole entry, looked up): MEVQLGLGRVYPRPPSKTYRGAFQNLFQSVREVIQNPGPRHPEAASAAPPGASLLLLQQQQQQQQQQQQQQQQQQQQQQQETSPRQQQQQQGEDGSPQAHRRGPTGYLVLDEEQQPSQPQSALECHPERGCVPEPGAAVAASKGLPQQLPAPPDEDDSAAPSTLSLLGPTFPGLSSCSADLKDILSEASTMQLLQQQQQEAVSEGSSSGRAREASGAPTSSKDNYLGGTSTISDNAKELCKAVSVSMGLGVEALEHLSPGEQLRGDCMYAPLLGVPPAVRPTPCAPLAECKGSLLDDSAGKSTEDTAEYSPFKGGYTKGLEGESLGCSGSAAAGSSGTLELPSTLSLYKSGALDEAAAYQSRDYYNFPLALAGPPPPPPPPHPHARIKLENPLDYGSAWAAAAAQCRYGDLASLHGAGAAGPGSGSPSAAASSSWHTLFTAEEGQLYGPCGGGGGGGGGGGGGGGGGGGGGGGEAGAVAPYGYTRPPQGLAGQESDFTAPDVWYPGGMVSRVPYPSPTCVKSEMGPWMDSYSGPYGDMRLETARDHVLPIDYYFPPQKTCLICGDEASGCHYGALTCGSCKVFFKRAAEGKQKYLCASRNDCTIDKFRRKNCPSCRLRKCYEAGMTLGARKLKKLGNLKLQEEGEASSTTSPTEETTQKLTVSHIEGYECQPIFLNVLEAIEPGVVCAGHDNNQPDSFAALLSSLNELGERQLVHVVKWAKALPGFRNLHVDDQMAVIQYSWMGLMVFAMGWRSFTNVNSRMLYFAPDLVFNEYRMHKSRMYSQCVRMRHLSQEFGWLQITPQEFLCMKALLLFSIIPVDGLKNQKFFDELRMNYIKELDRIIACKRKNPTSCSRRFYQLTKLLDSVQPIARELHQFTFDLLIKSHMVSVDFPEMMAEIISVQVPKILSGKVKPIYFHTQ
# Assay: qHTS assay to identify small molecule antagonists of the androgen receptor (AR) signaling pathway (AID 743035; active means well fitted inhibition curve with a large enough effect in the signal ratio in the repeat runs, not every such curve was filed as active; the % refers to the signal ratio; further: potency means the concentration at half of the fitted maximal effect)
# Conditions: HEK293 AR-UAS-bla, R1881-stimulated, beta-lactamase FRET, 16 h; series mostly up to 58.5 µM; activity change, negative = inhibition: at the top concentration
# Summary of the method: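 Fluorescence from a beta-lactamase FRET substrate (LiveBLAzer B/G, 2 h, room temperature) measured inhibition of R1881-stimulated signaling in GeneBLAzer AR-UAS-bla HEK293 cells exposed to compound for 16 h at 37C.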
Structure (SMILES),"activity change, negative = inhibition",Potency
Nc1cccc([N+](=O)[O-])c1,1.09% (inactive),
CC(=O)NO,17.7% (inactive),
CCC(=O)O[C@]1(C(=O)CCl)[C@@H](C)C[C@H]2[C@@H]3CCC4=CC(=O)C=C[C@]4(C)[C@@]3(F)[C@@H](O)C[C@@]21C,,7.56 µM (active)

# Biological target: Androgen receptor (Homo sapiens) (UniProt P10275)
# Assay: qHTS assay to identify small molecule agonists of the androgen receptor (AR) signaling pathway (AID 743036; active means well fitted activation curve with a large enough effect in the signal ratio in the repeat runs, with a control signal flat, not every such curve was filed as active; the % refers to the signal ratio; further: potency means the concentration at half of the fitted maximal effect)
# Conditions: HEK293 AR-UAS-bla GripTite, beta-lactamase FRET ratio, 16 h; series mostly up to 62.4 µM; activation: at the top concentration
# Summary of the method: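 In this Tox21 qHTS, 2,000 HEK293 AR-bla cells per well were incubated with compounds for 16 h at 37C and 5% CO2. Fluorescence intensity was recorded 2 h after adding LiveBLAzer B/G FRET substrate at room temperature.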
Structure (SMILES),activation,Potency
Nc1cccc([N+](=O)[O-])c1,2.71% (inactive),
COc1cc(C(=O)OCCCN2CCCN(CCCOC(=O)c3cc(OC)c(OC)c(OC)c3)CC2)cc(OC)c1OC,-12.7% (inactive),
CC(=O)NO,16.2% (inactive),
C=C1C(=C/C=C2\CCC[C@]3(C)[C@@H]([C@H](C)/C=C/[C@@H](O)C4CC4)CC[C@@H]23)C[C@@H](O)C[C@@H]1O,-9.08% (inactive),
COC(=O)C1=C(C)NC(COC(N)=O)=C(C(=O)OC(C)C)C1c1cccc(Cl)c1Cl (stereo not given),,10.7 µM (active)

# Biological target: Androgen receptor (Homo sapiens) (UniProt P10275)
# Assay: qHTS assay to identify small molecule agonists of the androgen receptor (AR) signaling pathway using the MDA cell line (AID 743040; further: nearly all actives have a fitted effect of over 20% in size; further: potency means the concentration at half of the fitted maximal effect)
# Conditions: MDA-kb2 AR-luc cells, MMTV luciferase, 16 h; series mostly up to 70.3 µM; activity change: at the top concentration
# Summary of the method: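 MDA-kb2 breast carcinoma cells carrying MMTV-luciferase (responsive to AR and GR), plated 5 h then treated 16 h with compounds at 37C, 0% CO2. Read-out was ONE-Glo luminescence after 30 min at room temperature.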
Structure (SMILES),activity change,Potency
Nc1cccc([N+](=O)[O-])c1,-4.06% (inactive),
O=S(c1cc(Cl)cc(Cl)c1O)c1cc(Cl)cc(Cl)c1O,2.82% (inactive),
COc1cc(C(=O)OCCCN2CCCN(CCCOC(=O)c3cc(OC)c(OC)c(OC)c3)CC2)cc(OC)c1OC,-7.46% (inactive),
O=C(c1ccc(F)cc1)C1CCN(CCn2c(=S)[nH]c3ccccc3c2=O)CC1,13.7% (inactive),
CC(=O)NO,3.85% (inactive),
C=C1C(=C/C=C2\CCC[C@]3(C)[C@@H]([C@H](C)/C=C/[C@@H](O)C4CC4)CC[C@@H]23)C[C@@H](O)C[C@@H]1O,-11.5% (inactive),
CCC(=O)O[C@]1(C(=O)CCl)[C@@H](C)C[C@H]2[C@@H]3CCC4=CC(=O)C=C[C@]4(C)[C@@]3(F)[C@@H](O)C[C@@]21C,,0.0019 µM (active)
COC(=O)C1=C(C)NC(COC(N)=O)=C(C(=O)OC(C)C)C1c1cccc(Cl)c1Cl (stereo not given),-7.09% (inactive),

# Tested on: not listed separately
# Assay: qHTS assay to identify small molecule antagonists of the androgen receptor (AR) signaling pathway using the MDA cell line - cell viability counter screen (AID 743041; further: nearly all actives have a fitted effect of over 45% in size)
# Conditions: MDA-kb2 viability, CellTiter-Fluor, 16 h, cells co-treated with R1881 androgen agonist; series mostly up to 70.3 µM; viability change, negative = cytotoxic: at the top concentration
# Summary of the method: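 MDA-kb2 AR-luc cells (MMTV-luciferase, AR/GR responsive) treated with compounds plus R1881 agonist for 16 h at 37C. CellTiter-Fluor added at 15.5 h; fluorescence read after 30 min in the same wells.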
Structure (SMILES),"viability change, negative = cytotoxic",Potency
CC(C)Nc1ccc(NC(C)C)c2c1C(=O)c1ccccc1C2=O,-7.44% (inactive),
O=C(OCCc1ccccc1)c1ccccc1,1.12% (inactive),
CCCCCCCN,8.56% [at 95 µM] (inactive),
C[N+]1(C)CCC(OC(=O)C(O)(c2ccccc2)C2CCCC2)C1 (stereo not given),,inactive
COc1ccnc(CS(=O)c2nc3ccc(OC(F)F)cc3[nH]2)c1OC (stereo not given),2.92% (inactive),
CCCCC(CC)COC(=O)COc1ccc(Cl)cc1Cl (stereo not given),-2.84% [at 95 µM] (inactive),
C=CCOC(=O)CCC1CCCCC1,13.9% (inactive),
CC(=O)c1cccc([N+](=O)[O-])c1,1.15% (inactive),
CC1=CCCC(C)(C)C12CCC(C)O2 (stereo not given),-0.474% (inactive),
CCc1cc(C2=C(C(=O)O)N(c3ccccc3C(F)(F)F)S(=O)(=O)c3ccccc32)cc2c1OCO2,3.87% (inactive),
Nc1cccc([N+](=O)[O-])c1,-0.43% (inactive),
O=S(c1cc(Cl)cc(Cl)c1O)c1cc(Cl)cc(Cl)c1O,-0.0258% (inactive),
c1ccc(CNCCNCc2ccccc2)cc1,11.9% (inactive),
C=CC(=O)OCCOc1ccccc1,2.1% (inactive),
COc1cc(C(=O)OCCCN2CCCN(CCCOC(=O)c3cc(OC)c(OC)c(OC)c3)CC2)cc(OC)c1OC,-8.3% (inactive),
O=C(c1ccc(F)cc1)C1CCN(CCn2c(=S)[nH]c3ccccc3c2=O)CC1,-8.4% (inactive),
Cc1cc(C(=O)O)ccc1[N+](=O)[O-],0.24% (inactive),
CC1=CC=C(C(C)C)CC1,0.21% (inactive),

Structure (SMILES),"viability change, negative = cytotoxic",Potency
C#Cc1cccc(Nc2ncnc3cc(OCCOC)c(OCCOC)cc23)c1,-17.8% (inactive),
CC(=O)NO,0.584% (inactive),
C#C[C@]1(O)CC[C@H]2[C@@H]3CCc4cc(OC5CCCC5)ccc4[C@H]3CC[C@@]21C,-18.3% (inactive),
NC(N)=NCCC[C@H](N)C(=O)O,23.1% (inactive),
CC1=CC[C@H](C(C)C)C=C1,-1.98% (inactive),
CCCCCCCCCCCCCCCCCCOS(=O)(=O)O,2.08% (inactive),
COC(C)OC,9.9% (inactive),
NCC(=O)CCC(=O)O,2.04% (inactive),
COc1ccc(C(=O)N2CCN(CC(=O)N3CCOCC3)CC2)cc1,1.11% (inactive),
CCCCO,,inactive
CCC(=O)O[C@]1(C(=O)CCl)[C@@H](C)C[C@H]2[C@@H]3CCC4=CC(=O)C=C[C@]4(C)[C@@]3(F)[C@@H](O)C[C@@]21C,-3.24% (inactive),
Cc1ccccc1S(=O)(=O)O,-2.39% [at 95 µM] (inactive),
COC(=O)C1=C(C)NC(COC(N)=O)=C(C(=O)OC(C)C)C1c1cccc(Cl)c1Cl (stereo not given),0.514% (inactive),
COc1cc(Cl)c(OC)cc1N,2.59% (inactive),
CN(C)C(=O)NC1(c2ccccc2)CCN(CC[C@@]2(c3ccc(F)c(F)c3)CN(C(=O)c3ccccc3)CCO2)CC1,0.145% (inactive),
CC(C)(C)OCC1CO1 (stereo not given),9.25% [at 95 µM] (inactive),
CCc1c(C(=O)NN2CCCCC2)nn(-c2ccc(Cl)cc2Cl)c1-c1ccc(Br)cc1,4.32% (inactive),
